Source: PubChem BioAssay
A selection: hits, their analogues and other compounds. The true share with any hit is near 3.2%.
GLP1R cytotox = cytotoxicity counter-screen for GLP-1 receptor inverse agonists; AID 624418; 0.13% of 410,000 active; HEK293 cAMP-luciferase reporter cells, luminescence, 24 h; Potency, µM (doses to about 38.3 µM), usual class: inhibitors;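 note: loss of luciferase light is scored as toxicity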
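A 23 nL compound transfer followed 12 hours of cell culture at 37 deg C; exposure then lasted 24 hr. Luciferase assay detection reagent was dispensed and plates read for luminescence after a 12 min room-temperature wait.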
GLP-1R inv ag = acts as inverse agonist at human GLP-1 receptor | 1.6% of 410,000 active | Potency, µM (doses to about 38.3 µM), actives largely listed as inhibitors | HEK293 GLP-1R CRE-luciferase, luminescence, 24 h; GLP-1R form is constitutively active; note: nearly all actives have a fitted effect of over 55% in size
Target sequence (P43220 whole entry, looked up): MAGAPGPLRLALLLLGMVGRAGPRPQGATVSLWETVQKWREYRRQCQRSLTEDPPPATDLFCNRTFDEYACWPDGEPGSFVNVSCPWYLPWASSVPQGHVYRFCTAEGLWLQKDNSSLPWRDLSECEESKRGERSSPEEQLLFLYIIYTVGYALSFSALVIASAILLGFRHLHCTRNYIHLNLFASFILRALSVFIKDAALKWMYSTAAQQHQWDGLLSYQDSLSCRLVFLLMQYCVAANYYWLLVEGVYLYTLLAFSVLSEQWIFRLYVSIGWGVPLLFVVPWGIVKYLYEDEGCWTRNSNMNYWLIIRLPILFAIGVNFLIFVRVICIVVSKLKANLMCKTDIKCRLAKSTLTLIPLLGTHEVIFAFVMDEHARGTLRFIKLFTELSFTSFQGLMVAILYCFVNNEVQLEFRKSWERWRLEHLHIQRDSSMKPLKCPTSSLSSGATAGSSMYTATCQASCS
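Inverse agonists were sought by their lowering of basal cAMP reporter luciferase output in HEK293 cells stably carrying constitutively active human GLP-1R, after 24 h compound treatment.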
ClpP mod = qHTS Assay for Activators of ClpP. 1.9% of 340,000 active. purified B. subtilis ClpP, FRET peptide cleavage, 20 min. Potency, µM (highest dose often 57.5 µM); active = well fitted falling curve with a large enough effect; inconclusive = small, poorly fitted or top-dose-only effect; inactive = no such curve, though single readings can be large or run the other way; note: the source files actives as falling curves though it sought activators and does not explain the sign; nearly all actives have a fitted effect of over 65% in size
Target sequence (P80244 whole entry, looked up): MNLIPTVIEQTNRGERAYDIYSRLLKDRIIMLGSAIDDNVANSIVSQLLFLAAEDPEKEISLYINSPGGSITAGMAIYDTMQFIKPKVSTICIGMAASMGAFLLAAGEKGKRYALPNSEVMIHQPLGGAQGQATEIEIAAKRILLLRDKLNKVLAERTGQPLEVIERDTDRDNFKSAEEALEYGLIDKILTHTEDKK
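FRET quenching reversal measured ClpP activation: 10 microg/mL B. subtilis ClpP at pH 8 with the FRET-FV decapeptide, read at 430 nm after 320 nm excitation. The 20-min minus 0-min signal was scaled between DMSO/no-enzyme wells and ADEP (5.8 microM final).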
GLP-1R agonist = GLP-1 receptor (human) agonism | P43220 | Potency, µM (doses to about 45.6 µM), actives largely listed as activators | 0.007% of 380,000 active | HEK293 GLP-1R CRE-luciferase, luminescence, 4-6 h; cells express a hypersensitive GLP-1R form
Numbers stand for hits. Unless noted, calls come from the whole dose curve; as a rule, active = well fitted curve in the direction sought with a large enough effect; inconclusive = small, poorly fitted or top-dose-only effect, or another doubt; inactive = no such curve, though single readings can be large; an effect the other way counts as inactive or inconclusive.

How did COc1ccc(NC(=O)c2ccc3oc(=O)c(S(=O)(=O)c4ccc(C)cc4)cc3c2)cc1OC do in these assays?
GLP1R cytotox: inactive; GLP-1R inv ag: inactive; ClpP mod: inactive

What do the screens show for `CCCCN(CCCC)c1ccc(Cn2ccc3ccccc32)cc1`?
ClpP mod: inactive

Results for Cc1ccc2nc(-c3cccc(Br)c3)cc(C(=O)NCC3CCCO3)c2c1 (stereo not drawn) ?
GLP1R cytotox: inactive; GLP-1R inv ag: inactive; ClpP mod: 14.1µM; GLP-1R agonist: inactive

How did Cc1cc(N)n(Cc2ccc(Cl)cc2)n1 do in these assays?
GLP1R cytotox: inactive; GLP-1R inv ag: inactive; ClpP mod: inactive; GLP-1R agonist: inactive

How did COc1cc(-c2nc3ccc(C)cn3c2NCc2ccccc2)ccc1-c1cccc(Cl)c1 do in these assays?
GLP1R cytotox: inactive; GLP-1R inv ag: 8.91µM; ClpP mod: inactive; GLP-1R agonist: inactive

How did COC(=O)C(C)Sc1nnc2cc(C)c3cc(C)cc(C)c3n12 (stereo not drawn) do in these assays?
GLP1R cytotox: inactive; GLP-1R inv ag: inactive; ClpP mod: inactive

What do the screens show for `CCN(CC)CCCNC(=O)c1oc2c(c1C)-c1nn(Cc3ccc(Cl)cc3)cc1CC2`?
GLP1R cytotox: inconclusive; GLP-1R inv ag: inconclusive; ClpP mod: 16µM

Results for CCC(C(=O)Nc1ccc(C(=O)O)cc1NC(=O)C(CC)c1ccccc1)c1ccccc1 (stereo not drawn) ?
GLP1R cytotox: inactive; GLP-1R inv ag: inactive; ClpP mod: inactive; GLP-1R agonist: inactive

How did CCOC(=O)c1cccc(COC(=O)c2cccc(-c3nnc(-c4ccccc4)o3)c2)c1 do in these assays?
GLP1R cytotox: inactive; GLP-1R inv ag: inconclusive; ClpP mod: 32µM; GLP-1R agonist: inactive

How did Cc1cc(NCCO)c2cc(O)ccc2n1 do in these assays?
GLP1R cytotox: inactive; GLP-1R inv ag: inactive; ClpP mod: 16µM; GLP-1R agonist: inactive

What do the screens show for `N#CC1=C(N)Oc2c(ccc3cccnc23)C1c1cccnc1` (stereo not drawn)?
GLP1R cytotox: inactive; GLP-1R inv ag: inactive; ClpP mod: 25.1µM; GLP-1R agonist: inactive

Results for Cc1oc2ccc(O)c(CN3CCN(Cc4ccccc4)CC3)c2c1C(=O)Nc1ccccc1 ?
GLP1R cytotox: inactive; GLP-1R inv ag: inconclusive; ClpP mod: inactive

Results for c1ccc(-c2ncnc3cc4n(c23)CCC4)cc1 ?
GLP1R cytotox: inactive; GLP-1R inv ag: inactive; ClpP mod: 28µM; GLP-1R agonist: inactive

What do the screens show for `CCOc1ncccc1C(=O)N1CCN(c2cccc(C)c2C)CC1`?
GLP1R cytotox: inconclusive; GLP-1R inv ag: inconclusive; GLP-1R agonist: inactive

Results for CCn1cc(C(=O)NCc2ccccc2)c(=O)c2cc(F)c(N3CCN(C(=O)c4ccco4)CC3)cc21 ?
GLP1R cytotox: inactive; GLP-1R inv ag: inactive; ClpP mod: 14µM; GLP-1R agonist: inactive

How did COc1cccc(-c2cn3nc4c(nc3n2)CCCC4)c1 do in these assays?
GLP1R cytotox: inactive; GLP-1R inv ag: 2.51µM; ClpP mod: inactive; GLP-1R agonist: inactive

Results for Cc1ccc(-c2cc(C(=O)N3CCN(c4ccccc4O)CC3)c3ccccc3n2)o1 ?
GLP1R cytotox: inactive; GLP-1R inv ag: inconclusive; ClpP mod: inactive; GLP-1R agonist: inactive

What do the screens show for `CC(C)CCNc1nc(-c2ccco2)c2c(c1C#N)CCCC2`?
GLP1R cytotox: inactive; GLP-1R inv ag: inconclusive; ClpP mod: 14µM; GLP-1R agonist: inactive

How did COc1ccccc1C(=O)OCC(=O)NC12CC3CC(CC(C3)C1)C2 do in these assays?
GLP1R cytotox: inactive; GLP-1R inv ag: 10µM; GLP-1R agonist: inactive

How did O=C(CC(=O)N/N=C/c1ccc(C(=O)O)cc1)NCCc1ccccc1 do in these assays?
GLP1R cytotox: inactive; GLP-1R inv ag: inactive; ClpP mod: inactive; GLP-1R agonist: inactive

How did CCc1ccc(NC(=O)CO/N=C(\C)c2cc3ccccc3o2)cc1 do in these assays?
GLP1R cytotox: inactive; GLP-1R inv ag: 11.2µM; GLP-1R agonist: inactive

Results for N=c1c(C(=O)NCc2ccc(F)cc2)cc2c(=O)n3ccccc3nc2n1Cc1cccnc1 ?
GLP1R cytotox: inactive; GLP-1R inv ag: inactive; ClpP mod: 7.08µM; GLP-1R agonist: inactive

Results for CCOc1ccc(/C=C2/SC(=S)N(n3c(C)ccc3C)C2=O)cc1 ?
GLP1R cytotox: inactive; GLP-1R inv ag: 7.1µM; ClpP mod: inactive; GLP-1R agonist: inactive

How did Cc1ccccc1CN1C(=O)c2ccccc2S(=O)c2ccc(C(=O)NCc3ccc(Cl)cc3)cc21 (stereo not drawn) do in these assays?
GLP1R cytotox: inactive; GLP-1R inv ag: inactive; ClpP mod: inactive

How did Cc1cc(C)c(Cc2c(C)nc3c(C(=O)NCc4ccco4)cnn3c2C)c(C)c1 do in these assays?
GLP1R cytotox: inactive; GLP-1R inv ag: inconclusive; ClpP mod: 20µM; GLP-1R agonist: inactive

What do the screens show for `CCOc1ccc(CN2C(=O)c3ccccc3C2C(=O)NCCc2ccc(OC)c(OC)c2)cc1` (stereo not drawn)?
GLP1R cytotox: inactive; GLP-1R inv ag: inactive; ClpP mod: inactive

What do the screens show for `Cn1c(SCc2ccccc2Cl)nc2c([nH]c3ccccc32)c1=O`?
GLP1R cytotox: inactive; GLP-1R inv ag: inactive; ClpP mod: inactive

How did O=C(CCCSc1nnc(-c2cccs2)n1CC1CCCO1)c1ccccc1 (stereo not drawn) do in these assays?
GLP1R cytotox: inactive; GLP-1R inv ag: 7.94µM; ClpP mod: inactive; GLP-1R agonist: inactive

How did Clc1ccc(-c2nnc3ccccn23)cc1 do in these assays?
GLP1R cytotox: inactive; GLP-1R inv ag: inactive; ClpP mod: 28µM; GLP-1R agonist: inactive

How did Cc1ccc(C)c(N2CCN(CCCNC(=O)Cn3cccc3C(=O)c3ccccc3C)CC2)c1 do in these assays?
GLP1R cytotox: 10µM; GLP-1R inv ag: inconclusive; GLP-1R agonist: inactive

Results for CSCCC1NC(=O)N(C(C)C(=O)Nc2cc(Cl)cc(Cl)c2)C1=O (stereo not drawn) ?
GLP1R cytotox: inactive; GLP-1R inv ag: 11µM; ClpP mod: inactive; GLP-1R agonist: inactive

How did CCC(=O)Nc1ccc2c(c1)C(=O)N(C1CCCCC1)C2=O do in these assays?
GLP1R cytotox: inactive; GLP-1R inv ag: inactive; ClpP mod: 22µM; GLP-1R agonist: inactive

Results for CCOC(=O)c1cc(-c2nnc(-c3ccc(Oc4ccccc4)cc3)o2)c(C)nc1C ?
GLP1R cytotox: inactive; GLP-1R inv ag: inactive; ClpP mod: 3.2µM; GLP-1R agonist: inactive

What do the screens show for `Cc1nc2c(C(=O)NCCc3ccc(Cl)cc3)cnn2c(C)c1Cc1ccc(F)cc1`?
GLP1R cytotox: inactive; GLP-1R inv ag: inactive; ClpP mod: 25µM

What do the screens show for `C=CCn1c(=N)c(C(=O)NCCCOC)cc2c(=O)n3ccccc3nc21`?
GLP1R cytotox: inactive; GLP-1R inv ag: inactive; ClpP mod: 6.31µM; GLP-1R agonist: inactive

Results for O=C(c1cc(-c2ccccc2)nc2ccccc12)N1CCc2ccccc2C1 ?
GLP1R cytotox: inactive; GLP-1R inv ag: 11.2µM; ClpP mod: inactive; GLP-1R agonist: inactive
